# VACV E9 pol inh = vaccinia E9 polymerase processive synthesis inhibitors, primary screen, biochemical, absorbance; in vitro processive DNA synthesis, absorbance read-out; active compounds read low; normalized absorbance, % (no concentration beside the values); Vaccinia virus DNA polymerase (E9) processive complex; actives 0.94% (n = 46,000); in the data active = normalized absorbance mostly below about 85%, no sharp cut-off; inactive = mostly above about 86%
# * = called active by the depositor; ! = not confirmed by another sample. Shown is part of a subset that was picked to be rich in hits.
SMILES,VACV E9 pol inh
O=C(O)Cn1c2c(c3ccccc31)CSc1ccc(Cl)cc1-2,71*
COc1ccc2c(c1)c1nc(N(C)C)nc3c1n2CCN3C,11*
CC(=O)OCCCn1c(C)nc2cc(Cl)ccc21,102
COc1ccc2oc(C#N)cc2c1,96
O=C1NC(=S)S/C1=C/c1ccc(-c2cccc(C(F)(F)F)c2)o1,80*
CCN1CN=C(Nc2nc(C)c3cc(C)ccc3n2)NC1,49*
N#CC1=C(N)OC2=C(C(=O)CCC2)C1C1CCCCC1 (configuration not stated),94
N#CC(C#N)Cc1ccccc1F,119
Cc1ccc(/C=C2/SC(=Nc3ccc(O)cc3)NC2=O)o1,102
CCN(CC)CCCNc1nc2cc(OC)c(OC)cc2c2nc(-c3ccccc3)nn12,34*
O=C(COc1ccccc1F)Nc1cc(C(F)(F)F)ccc1Cl,101
CC(C)OC(=O)/C=C/c1cn(-c2ccccc2)nc1-c1cccs1,101
Cc1ccc(S(=O)(=O)Nc2c(-c3ccccc3)c3cc(C)ccc3[nH]c2=O)cc1,94
CN1/C(=C/c2cccc[n+]2C)C=Cc2ccccc21,97
CN1CCN(Cc2c3ccccc3cc3ccccc23)CC1,88
COc1ccc(C(=O)CNC2=NCCC2)cc1,96
COc1cccc(-c2cc(C(=O)NC(C)C)no2)c1,86
Nc1cc(Cl)ccc1C(=O)OCC(=O)NCC1CCCCC1,96
O=C1CC(c2cccc(O)c2)Nc2ccc3ccccc3c21 (configuration not stated),62*
[O-][n+]1ccccc1SC/C=C/c1ccccc1,98
CC1CCN(C(=O)CSC2=NCCS2)CC1,98
COc1ccc(-c2n[nH]c(C(F)(F)F)c2-c2cc3ccccc3o2)c(O)c1,63*
CCn1c(=O)c2cc(C(=O)N(C)c3cc(Cl)ccc3C)sc2c2ccccc21,88
COc1ccc(C(=O)CSC2=NCCCCCC2)cc1,65*
CCOC(=O)c1c(C)n(C)c2ccc(OCCN(C)C)cc12,65*
SMILES,VACV E9 pol inh
O=C(O)c1ccccc1Nc1ccccc1,99
CNc1ccc2nnc(CCNC(=O)c3ccccc3)n2n1,104
COc1cccc(OC)c1C(=O)N1CCN(C(=O)COc2ccc(Cl)cc2)CC1,100
COc1ccc2c(c1)sc1ncc(C(=O)NCC(C)c3ccccc3)c(=O)n12 (configuration not stated),94
CC(CN1CCNCC1)(NS(=O)(=O)c1ccccc1)c1ccccc1 (configuration not stated),96
Oc1ccc(Cl)cc1,103
CN(Cc1ccccc1)C(=O)c1cc(-c2ccccc2)n[nH]1,93
O=C(Nc1ccccc1)c1ccc(Br)s1,98
NC(CC1CCCCC1)C(O)C(F)(F)F (configuration not stated),90
O=C(c1ccccc1)C1CN(CC2CCCO2)CCC1(O)c1ccccc1 (configuration not stated),89
Cc1cc(=O)[nH]c(/N=C(\N)Nc2ccccc2)n1,100
CC(=O)N[C@@H](Cc1c[nH]c2ccccc12)C(=O)O,100
O=C(O)c1oc2ccccc2c1COc1ccccc1,72*
Cc1ccc(Cn2c(/N=C/c3ccc(Br)cc3)nc3ccccc32)cc1,100
CCNc1cc(N(C)C)c2noc3c2c1C(=O)c1ccccc1-3,72
CC(=O)OCC1=C(C(=O)O)N2C(=O)[C@@H](NC(=O)CSc3ccncc3)[C@H]2SC1,60*
CCCC(=O)Oc1c(Sc2ccccc2)c(C)nn1-c1ccccc1,86
CCC1CCCCN1C(=O)Cn1c(SCc2cccc(Cl)c2)nc2ccncc21 (configuration not stated),107
NNC(=O)CNC(=O)C1COc2ccccc2O1 (configuration not stated),100
Cc1cc2ncc(C(=O)c3ccccc3O)cn2n1,102
c1ccc(CCNc2nc3ccccc3s2)cc1,101
COc1ccc(-c2nnc3ccc(Cl)nn23)c(OC)c1,100
CCN1CN=C(SCc2cccc(C#N)c2)NC1,69
Cc1ccc(/C=C2\SC(=O)NC2=O)o1,83
Cc1cccc(N(C)C(=O)c2ccc3c(=O)n4c(nc3c2)CCCCC4)c1,103
SMILES,VACV E9 pol inh
COc1ccc(CCN2C(=O)CC(Sc3ccccc3C(=O)O)C2=O)cc1OC (configuration not stated),100
Oc1c(Cl)cc(Cl)cc1Sc1cc(Cl)cc(Cl)c1O,60*
COc1cc(OC)cc(C(=O)Nc2ccc(O)c(-c3nc4ccccc4s3)c2)c1,101
CCOC(=O)c1c(C)n(Cc2ccccc2)c2ccc(OC(C)=O)cc12,100
COc1ccc(-n2nnnc2-c2ccc3ccccc3n2)cc1,90
NNc1nc2cc3c(cc2s1)OCCO3,52*
O=C(CSc1nnc2ccccn12)Nc1ccc(F)cc1,99
O=C(CSc1nc2ccccc2c(=O)n1-c1ccc(F)cc1F)NC1CCCC1,98
CSCCC(C(=O)O)N1C(=O)CSC1=S (configuration not stated),88
COC(=O)c1c(N2C(=O)C=CC2=O)sc2c1CCC(C(C)(C)C)C2 (configuration not stated),107
CCc1ccc(C(=O)c2c(S(=O)(=O)CC)c(S(=O)(=O)CC)c3cc(C(C)(C)C)ccn23)cc1,99
C=CCN(C(=O)Cn1c(=O)n(Cc2ccco2)c(=O)c2cc(OC)c(OC)cc21)c1ccccc1,98
O=C(O)CCCC[C@H]1SC[C@H]2NC(=O)N[C@H]21,101
Cc1cc(OC(=O)c2ccc(Br)cc2)no1,100
O=C(NCCO)c1cccc(C(=O)NCCO)c1,94
CCC(=O)Nc1nc(-c2ccc3c(c2)OCO3)cs1,97
COc1ccc2c(c1)cc1n2CCN=C1N,90
Cc1ccc2cc3cc(C(=O)NCCN4CCN(c5cccc(Cl)c5)CC4)sc3nc2c1,104
CN(C(=O)c1nc(-c2cccc(F)c2)n2c1CCCCC2)c1ccccc1,92
CO/N=C(/C(=O)NC1C(=O)N2C(C(=O)O)=C(COC(N)=O)CSC12)c1ccco1 (configuration not stated),95
Cn1nnnc1SCC1=C(C(=O)O)N2C(=O)C(NC(=O)C(OC=O)c3ccccc3)C2SC1 (configuration not stated),99
CS(=O)(=O)N1CCN=C1SCc1ccc(Cl)c(Cl)c1,56*
CCc1cccc2c(=O)c(CN(C)C)c(C)[nH]c12,83
O=S(=O)(NC1CCCC1)c1ccc(-n2cccn2)cc1,98
Cc1nnc(N2C(=N)S/C(=C\c3ccccc3Cl)C2=O)s1,100
SMILES,VACV E9 pol inh
N#Cc1c(-c2ccccc2)cc(-c2ccccc2)nc1N,100
CC(C)C1Nc2ccc(C(=O)O)cc2C2C=CCC21 (configuration not stated),78*
CC(=O)N[C@@H](CC(C)C)C(=O)N[C@@H](CC(C)C)C(=O)N[C@H](C=O)CCCN=C(N)N,100
CN(C(=O)COC(=O)c1cncc(Br)c1)c1ccccc1,94
Cc1ccc2c(c1)C1C=CCC1C(c1ccc(N=Cc3ccccc3)cc1)N2 (configuration not stated),97
N#Cc1ccc(CSC2=NCCN2)cc1,71*
COC(=O)c1cc2oc(C)cc2n1CC(=O)Cc1ccc(OC)cc1OC,100

# Bioassay records from PubChem.
